For one sequence, binding signal results are on record in paper PMC7862700, “An all-to-all approach to the identification of sequence-specific readers for epigenetic DNA modifications on cytosine”.

Experiment in all cases: DAPPL (digital affinity profiling via proximity ligation, sequencing); 10 mM Tris-HCl pH 7.5, 50 mM NaCl, 1 mM DTT, 4% glycerol, room temperature, 30 min; GST-TFs on glutathione beads, 16-mer random dsDNA library, 0.1% formaldehyde crosslink after washing; high values mean tight binding
Experiment [1] has as its target T1, FLI1 (Homo sapiens, UniProt Q01543 1-452).
T1 sequence: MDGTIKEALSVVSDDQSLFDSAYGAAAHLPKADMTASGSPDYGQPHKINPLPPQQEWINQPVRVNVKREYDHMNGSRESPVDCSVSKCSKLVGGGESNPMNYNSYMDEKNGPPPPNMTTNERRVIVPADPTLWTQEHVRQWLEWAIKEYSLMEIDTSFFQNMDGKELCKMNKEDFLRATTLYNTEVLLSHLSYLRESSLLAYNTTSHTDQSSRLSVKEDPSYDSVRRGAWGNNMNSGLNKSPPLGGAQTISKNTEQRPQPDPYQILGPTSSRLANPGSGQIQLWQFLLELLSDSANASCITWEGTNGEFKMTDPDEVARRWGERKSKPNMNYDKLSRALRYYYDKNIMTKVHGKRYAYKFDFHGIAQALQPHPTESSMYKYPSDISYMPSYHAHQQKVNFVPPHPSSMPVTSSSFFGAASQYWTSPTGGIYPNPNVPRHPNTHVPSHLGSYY
The note with it: protein: recombinant; tags: N-terminal GST; dsDNA, one strand shown. In outline: (§1)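 Sequencing on an Illumina NextSeq500 followed washing, crosslinking with 0.1% formaldehyde, proximity ligation (BsaI/T4 ligase, 1 h, 37 °C) and PCR amplification of pools that had been incubated for 30 min at room temperature with 200 nmole of a random double-stranded 16-mer DNA library in Tris/NaCl/DTT/glycerol buffer. Each pool held DNA-barcoded human transcription factors, expressed in yeast as GST fusions and captured on glutathione beads, plus a tag-only sample. Binding signal is a hexamer's read frequency for a factor divided by its frequency in the tag-only sample.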

Experiment [2] concerns the target T2, ELK1 (Homo sapiens, UniProt P19419 1-428).
T2 sequence: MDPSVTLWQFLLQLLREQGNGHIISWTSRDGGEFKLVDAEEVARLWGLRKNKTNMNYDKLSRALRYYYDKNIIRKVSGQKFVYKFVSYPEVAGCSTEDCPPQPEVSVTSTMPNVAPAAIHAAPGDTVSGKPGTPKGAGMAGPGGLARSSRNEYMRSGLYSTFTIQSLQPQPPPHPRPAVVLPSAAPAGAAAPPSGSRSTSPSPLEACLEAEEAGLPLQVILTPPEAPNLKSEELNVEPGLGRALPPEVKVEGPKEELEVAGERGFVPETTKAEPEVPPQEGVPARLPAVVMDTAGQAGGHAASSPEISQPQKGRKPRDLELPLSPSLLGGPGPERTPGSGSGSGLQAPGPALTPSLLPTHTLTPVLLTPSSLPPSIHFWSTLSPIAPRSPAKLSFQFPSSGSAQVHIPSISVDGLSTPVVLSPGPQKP
The note with it: protein: recombinant; tags: N-terminal GST; dsDNA, one strand shown. A digest of the protocol:
as §1

In experiment [3] the target is T3, GABPA (Homo sapiens, UniProt Q06546 1-454).
T3 sequence: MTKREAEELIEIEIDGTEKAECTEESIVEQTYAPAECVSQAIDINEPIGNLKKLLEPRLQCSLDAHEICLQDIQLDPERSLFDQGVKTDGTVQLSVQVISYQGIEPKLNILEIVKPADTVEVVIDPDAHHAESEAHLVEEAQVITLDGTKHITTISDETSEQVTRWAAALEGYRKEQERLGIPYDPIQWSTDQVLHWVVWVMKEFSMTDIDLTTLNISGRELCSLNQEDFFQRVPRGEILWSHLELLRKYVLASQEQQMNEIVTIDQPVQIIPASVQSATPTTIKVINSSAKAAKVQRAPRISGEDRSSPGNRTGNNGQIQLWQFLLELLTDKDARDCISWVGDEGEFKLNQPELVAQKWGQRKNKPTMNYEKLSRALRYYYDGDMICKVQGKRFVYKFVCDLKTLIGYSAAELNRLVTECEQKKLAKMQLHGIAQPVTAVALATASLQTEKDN
The note with it: protein: recombinant; tags: N-terminal GST; dsDNA, one strand shown. In outline: as §1

The target of experiment [4] is T4, ERG (Homo sapiens, UniProt P11308 1-479).
T4 sequence: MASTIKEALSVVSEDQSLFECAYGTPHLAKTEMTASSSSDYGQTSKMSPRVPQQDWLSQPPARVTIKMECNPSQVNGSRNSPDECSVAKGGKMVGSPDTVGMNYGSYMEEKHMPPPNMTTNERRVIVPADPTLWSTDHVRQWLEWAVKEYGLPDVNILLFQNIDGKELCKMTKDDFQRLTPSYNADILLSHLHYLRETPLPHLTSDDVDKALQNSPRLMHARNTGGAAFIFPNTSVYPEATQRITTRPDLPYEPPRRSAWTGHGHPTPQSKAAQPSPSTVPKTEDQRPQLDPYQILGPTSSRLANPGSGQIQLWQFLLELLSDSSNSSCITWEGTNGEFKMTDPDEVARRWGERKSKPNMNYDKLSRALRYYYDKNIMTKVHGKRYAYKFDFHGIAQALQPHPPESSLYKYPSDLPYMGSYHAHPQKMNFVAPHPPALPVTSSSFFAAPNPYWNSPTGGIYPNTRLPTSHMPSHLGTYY
The note with it: protein: recombinant; tags: N-terminal GST; dsDNA, one strand shown. A digest of the protocol: as §1

Experiment [5] deals with ELF1 (Homo sapiens, UniProt P32519 1-619). The note with it: protein: recombinant; tags: N-terminal GST; dsDNA, one strand shown. A digest of the protocol: as §1
The target of experiment [6] is T5, EHF (Homo sapiens, UniProt Q9NZC4 1-300).
T5 sequence: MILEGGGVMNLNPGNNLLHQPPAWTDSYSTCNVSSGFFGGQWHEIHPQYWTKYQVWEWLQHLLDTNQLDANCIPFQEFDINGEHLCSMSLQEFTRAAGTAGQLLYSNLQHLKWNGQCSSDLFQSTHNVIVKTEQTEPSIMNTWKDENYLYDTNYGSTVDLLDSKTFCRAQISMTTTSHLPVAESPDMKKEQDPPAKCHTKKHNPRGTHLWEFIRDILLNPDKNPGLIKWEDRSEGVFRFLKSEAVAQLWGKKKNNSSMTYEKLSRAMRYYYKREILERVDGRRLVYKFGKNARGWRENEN
The note with it: protein: recombinant; tags: N-terminal GST; dsDNA, one strand shown. In outline: as §1

Experiment [7] concerns the target SPI1 (Homo sapiens, UniProt P17947 1-270). The note with it: protein: recombinant; tags: N-terminal GST; dsDNA, one strand shown. In outline: as §1
Experiment [8] deals with SPIB (Homo sapiens, UniProt Q01892 1-262). The note with it: protein: recombinant; tags: N-terminal GST; dsDNA, one strand shown. In outline: as §1
Experiment [9] concerns the target T6, ELK3 (Homo sapiens, UniProt P41970 1-407).
T6 sequence: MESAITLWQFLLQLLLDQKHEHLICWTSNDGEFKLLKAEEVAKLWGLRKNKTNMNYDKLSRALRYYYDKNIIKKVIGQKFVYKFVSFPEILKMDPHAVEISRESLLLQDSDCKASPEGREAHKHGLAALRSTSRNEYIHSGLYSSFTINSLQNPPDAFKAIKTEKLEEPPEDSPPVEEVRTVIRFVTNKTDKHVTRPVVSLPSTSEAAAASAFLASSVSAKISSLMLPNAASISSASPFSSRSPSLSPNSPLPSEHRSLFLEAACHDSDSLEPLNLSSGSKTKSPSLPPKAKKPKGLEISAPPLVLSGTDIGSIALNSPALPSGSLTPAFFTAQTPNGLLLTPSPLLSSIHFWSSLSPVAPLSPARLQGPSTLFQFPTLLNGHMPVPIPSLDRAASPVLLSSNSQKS
The note with it: protein: recombinant; tags: N-terminal GST; dsDNA, one strand shown. A digest of the protocol:
as §1

Experiment [10] has as its target T7, FEV (Homo sapiens, UniProt Q99581 1-238).
T7 sequence: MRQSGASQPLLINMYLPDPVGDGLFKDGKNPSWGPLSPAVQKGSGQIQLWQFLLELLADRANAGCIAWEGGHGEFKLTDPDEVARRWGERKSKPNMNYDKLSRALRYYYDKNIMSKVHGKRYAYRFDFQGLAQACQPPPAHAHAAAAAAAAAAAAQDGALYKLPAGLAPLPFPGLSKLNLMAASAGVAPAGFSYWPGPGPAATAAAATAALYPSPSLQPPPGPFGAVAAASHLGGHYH
The note with it: protein: recombinant; tags: N-terminal GST; dsDNA, one strand shown. A digest of the protocol: as §1

Experiment [11] deals with ETV5 (Homo sapiens, UniProt P41161 1-510). The note with it: protein: recombinant; tags: N-terminal GST; dsDNA, one strand shown. A digest of the protocol:
as §1

The target of experiment [12] is HSF1 (Homo sapiens, UniProt Q00613 1-529). The note with it: protein: recombinant; tags: N-terminal GST; chain copies: 3; dsDNA, one strand shown. In outline: as §1
Experiment [13] deals with T8, SPIC (Homo sapiens, UniProt Q8N5J4 1-248).
T8 sequence: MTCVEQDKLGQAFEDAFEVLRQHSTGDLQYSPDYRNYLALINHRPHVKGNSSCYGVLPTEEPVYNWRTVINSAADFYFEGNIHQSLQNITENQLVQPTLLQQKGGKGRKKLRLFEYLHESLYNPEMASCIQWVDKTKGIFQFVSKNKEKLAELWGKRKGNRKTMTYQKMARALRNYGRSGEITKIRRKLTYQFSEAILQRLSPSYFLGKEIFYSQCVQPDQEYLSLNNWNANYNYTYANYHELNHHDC
The note with it: protein: recombinant; tags: N-terminal GST; dsDNA, one strand shown. In outline:
as §1

In experiment [14] the target is ELF4 (Homo sapiens, UniProt Q99607 1-663). The note with it: protein: recombinant; tags: N-terminal GST; dsDNA, one strand shown. A digest of the protocol:
as §1

The target of experiment [15] is T9, ELK4 (Homo sapiens, UniProt P28324-2 1-405).
T9 sequence: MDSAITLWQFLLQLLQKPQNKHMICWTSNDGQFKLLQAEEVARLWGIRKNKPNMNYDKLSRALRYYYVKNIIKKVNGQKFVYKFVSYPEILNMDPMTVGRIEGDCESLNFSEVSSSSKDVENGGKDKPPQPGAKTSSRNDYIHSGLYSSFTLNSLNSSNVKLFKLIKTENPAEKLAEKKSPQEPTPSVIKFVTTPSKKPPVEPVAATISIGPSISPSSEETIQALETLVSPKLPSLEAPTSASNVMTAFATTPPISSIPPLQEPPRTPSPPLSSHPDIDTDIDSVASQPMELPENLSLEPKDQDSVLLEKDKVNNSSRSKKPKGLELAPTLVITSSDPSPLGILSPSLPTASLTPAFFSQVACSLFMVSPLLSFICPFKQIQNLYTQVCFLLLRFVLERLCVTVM
The note with it: protein: recombinant; tags: N-terminal GST; dsDNA, one strand shown. A digest of the protocol: as §1

The target of experiment [16] is T10, ETV2 (Homo sapiens, UniProt O00321 1-342).
T10 sequence: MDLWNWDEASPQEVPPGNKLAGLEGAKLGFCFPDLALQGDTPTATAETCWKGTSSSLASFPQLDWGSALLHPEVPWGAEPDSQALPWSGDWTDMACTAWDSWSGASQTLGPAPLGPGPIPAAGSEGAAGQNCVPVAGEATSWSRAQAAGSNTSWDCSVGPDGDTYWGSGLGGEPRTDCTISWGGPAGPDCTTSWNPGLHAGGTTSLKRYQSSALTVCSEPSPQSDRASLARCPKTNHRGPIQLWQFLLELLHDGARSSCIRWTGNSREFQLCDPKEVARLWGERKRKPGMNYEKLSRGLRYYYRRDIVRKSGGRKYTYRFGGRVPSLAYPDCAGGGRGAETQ
The note with it: protein: recombinant; tags: N-terminal GST; dsDNA, one strand shown. A digest of the protocol: as §1

The target of experiment [17] is T11, ELF3 (Homo sapiens, UniProt P78545 1-371).
T11 sequence: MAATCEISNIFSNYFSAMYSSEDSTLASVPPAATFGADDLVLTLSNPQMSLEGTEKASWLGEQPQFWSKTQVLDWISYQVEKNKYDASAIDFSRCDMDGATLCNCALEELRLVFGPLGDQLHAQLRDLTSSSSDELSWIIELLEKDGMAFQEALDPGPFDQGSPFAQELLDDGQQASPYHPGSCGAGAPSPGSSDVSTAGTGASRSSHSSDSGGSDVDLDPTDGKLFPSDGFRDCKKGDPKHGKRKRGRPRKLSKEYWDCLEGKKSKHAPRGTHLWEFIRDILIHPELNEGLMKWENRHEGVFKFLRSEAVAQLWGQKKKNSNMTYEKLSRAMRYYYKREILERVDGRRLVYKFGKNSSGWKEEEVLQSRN
The note with it: protein: recombinant; tags: N-terminal GST; dsDNA, one strand shown. In outline:
as §1

For experiment [18], the target named is ETV1 (Homo sapiens, UniProt P50549 1-477). The note with it: protein: recombinant; tags: N-terminal GST; dsDNA, one strand shown. In outline:
as §1

ELF4, sequence (Q99607 whole entry): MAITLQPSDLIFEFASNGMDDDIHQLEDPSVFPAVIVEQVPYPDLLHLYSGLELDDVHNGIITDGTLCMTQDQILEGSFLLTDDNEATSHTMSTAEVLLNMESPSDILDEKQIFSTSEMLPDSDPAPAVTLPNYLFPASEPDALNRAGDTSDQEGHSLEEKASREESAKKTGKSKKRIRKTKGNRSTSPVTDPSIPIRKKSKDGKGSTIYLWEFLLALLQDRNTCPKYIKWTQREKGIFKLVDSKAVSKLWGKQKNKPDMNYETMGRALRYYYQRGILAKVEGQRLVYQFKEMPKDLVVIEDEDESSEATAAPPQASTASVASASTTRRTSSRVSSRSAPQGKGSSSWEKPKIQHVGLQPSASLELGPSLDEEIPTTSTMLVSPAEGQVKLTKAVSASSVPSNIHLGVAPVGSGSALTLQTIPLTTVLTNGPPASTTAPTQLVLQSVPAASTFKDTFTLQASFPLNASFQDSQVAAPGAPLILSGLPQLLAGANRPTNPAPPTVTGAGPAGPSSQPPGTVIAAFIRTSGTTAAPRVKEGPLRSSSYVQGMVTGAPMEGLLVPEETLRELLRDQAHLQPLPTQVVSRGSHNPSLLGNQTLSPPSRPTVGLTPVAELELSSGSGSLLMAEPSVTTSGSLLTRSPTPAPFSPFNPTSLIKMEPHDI
SPIB, sequence (Q01892 whole entry): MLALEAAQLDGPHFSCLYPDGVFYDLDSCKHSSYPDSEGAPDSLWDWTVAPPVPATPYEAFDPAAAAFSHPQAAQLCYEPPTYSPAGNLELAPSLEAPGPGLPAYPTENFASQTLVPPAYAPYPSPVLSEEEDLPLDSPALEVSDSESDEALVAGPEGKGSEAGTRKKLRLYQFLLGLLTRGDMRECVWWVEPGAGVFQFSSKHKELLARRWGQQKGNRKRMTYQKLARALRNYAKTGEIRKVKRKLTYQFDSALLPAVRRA
HSF1, sequence (Q00613 whole entry): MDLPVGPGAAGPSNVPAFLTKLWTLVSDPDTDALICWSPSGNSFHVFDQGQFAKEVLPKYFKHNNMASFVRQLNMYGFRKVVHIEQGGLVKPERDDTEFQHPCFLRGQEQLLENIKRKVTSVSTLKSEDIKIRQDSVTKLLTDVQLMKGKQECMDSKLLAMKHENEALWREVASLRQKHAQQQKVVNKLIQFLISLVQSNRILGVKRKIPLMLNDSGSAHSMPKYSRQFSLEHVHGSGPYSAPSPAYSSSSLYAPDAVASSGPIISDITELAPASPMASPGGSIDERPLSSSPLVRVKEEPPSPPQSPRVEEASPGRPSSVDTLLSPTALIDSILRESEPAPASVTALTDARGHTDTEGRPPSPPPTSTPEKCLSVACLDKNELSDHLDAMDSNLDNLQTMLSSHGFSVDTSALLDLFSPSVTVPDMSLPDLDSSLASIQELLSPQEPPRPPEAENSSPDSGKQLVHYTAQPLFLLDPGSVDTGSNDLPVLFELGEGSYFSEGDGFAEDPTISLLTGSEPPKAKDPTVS
ETV5, sequence (P41161 whole entry): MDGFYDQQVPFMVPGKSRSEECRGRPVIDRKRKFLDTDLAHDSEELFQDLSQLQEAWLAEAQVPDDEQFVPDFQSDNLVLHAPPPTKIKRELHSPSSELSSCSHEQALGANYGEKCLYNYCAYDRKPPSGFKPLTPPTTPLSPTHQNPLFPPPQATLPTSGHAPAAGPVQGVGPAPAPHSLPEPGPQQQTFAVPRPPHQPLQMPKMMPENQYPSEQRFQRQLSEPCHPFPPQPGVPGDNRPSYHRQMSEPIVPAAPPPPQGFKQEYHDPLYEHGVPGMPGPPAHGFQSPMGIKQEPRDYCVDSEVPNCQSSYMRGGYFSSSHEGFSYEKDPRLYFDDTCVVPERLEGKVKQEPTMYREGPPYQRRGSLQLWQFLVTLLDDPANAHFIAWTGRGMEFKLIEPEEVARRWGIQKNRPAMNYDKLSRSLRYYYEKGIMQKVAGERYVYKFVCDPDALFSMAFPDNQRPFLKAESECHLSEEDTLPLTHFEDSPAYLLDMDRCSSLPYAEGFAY
ELF1, sequence (P32519 whole entry): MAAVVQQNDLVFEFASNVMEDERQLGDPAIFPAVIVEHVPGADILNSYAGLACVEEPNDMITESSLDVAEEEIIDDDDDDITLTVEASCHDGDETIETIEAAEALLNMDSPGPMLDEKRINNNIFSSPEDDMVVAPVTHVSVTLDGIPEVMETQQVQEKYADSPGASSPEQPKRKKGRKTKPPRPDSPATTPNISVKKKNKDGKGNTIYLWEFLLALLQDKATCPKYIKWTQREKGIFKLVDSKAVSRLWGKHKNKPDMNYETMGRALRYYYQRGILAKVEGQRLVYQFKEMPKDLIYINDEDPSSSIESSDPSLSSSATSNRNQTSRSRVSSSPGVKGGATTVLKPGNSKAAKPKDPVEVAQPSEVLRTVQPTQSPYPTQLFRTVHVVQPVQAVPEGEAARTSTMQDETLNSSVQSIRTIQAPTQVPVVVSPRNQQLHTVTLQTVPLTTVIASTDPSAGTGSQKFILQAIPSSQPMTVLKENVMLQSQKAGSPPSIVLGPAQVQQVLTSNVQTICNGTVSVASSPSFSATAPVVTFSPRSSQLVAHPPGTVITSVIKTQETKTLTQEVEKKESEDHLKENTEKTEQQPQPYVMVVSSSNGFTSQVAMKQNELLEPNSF
ETV1, sequence (P50549 whole entry): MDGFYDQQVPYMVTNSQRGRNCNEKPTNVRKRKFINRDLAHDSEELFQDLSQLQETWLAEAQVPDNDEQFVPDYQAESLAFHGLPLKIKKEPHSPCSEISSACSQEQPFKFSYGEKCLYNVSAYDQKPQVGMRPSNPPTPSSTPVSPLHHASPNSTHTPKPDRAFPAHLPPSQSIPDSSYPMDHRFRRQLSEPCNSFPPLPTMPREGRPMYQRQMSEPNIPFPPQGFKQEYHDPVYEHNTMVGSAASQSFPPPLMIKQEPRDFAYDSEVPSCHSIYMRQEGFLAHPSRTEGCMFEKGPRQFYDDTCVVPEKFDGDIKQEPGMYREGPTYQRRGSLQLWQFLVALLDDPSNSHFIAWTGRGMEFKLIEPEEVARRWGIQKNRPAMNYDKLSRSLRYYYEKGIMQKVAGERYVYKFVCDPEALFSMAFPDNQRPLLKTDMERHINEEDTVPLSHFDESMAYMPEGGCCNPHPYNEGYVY

Regarding CCACAA, the binding signal was 1.2 fold enrichment (6-mer frequency, TF over GST control) in [1]; 1.14 fold enrichment (6-mer frequency, TF over GST control) in [2]; 1.25 fold enrichment (6-mer frequency, TF over GST control) in experiment [3]; 1.09 fold enrichment (6-mer frequency, TF over GST control) in [4]; 1.21 fold enrichment (6-mer frequency, TF over GST control) in experiment [5]; 1.08 fold enrichment (6-mer frequency, TF over GST control) in experiment [6]. The binding signal in experiment [7] is 1.22 fold enrichment (6-mer frequency, TF over GST control); in experiment [8], 1.07 fold enrichment (6-mer frequency, TF over GST control); in [9], 1.34 fold enrichment (6-mer frequency, TF over GST control); in experiment [10], 1.15 fold enrichment (6-mer frequency, TF over GST control); in experiment [11], 1.19 fold enrichment (6-mer frequency, TF over GST control); in experiment [12] it was 1.1 fold enrichment (6-mer frequency, TF over GST control). Besides, the binding signal in experiment [13] was 1.09 fold enrichment (6-mer frequency, TF over GST control); in experiment [14], 1.17 fold enrichment (6-mer frequency, TF over GST control); in experiment [15], 1.07 fold enrichment (6-mer frequency, TF over GST control); in experiment [16] it was 1.14 fold enrichment (6-mer frequency, TF over GST control); in experiment [17], 1.39 fold enrichment (6-mer frequency, TF over GST control); in experiment [18] it was 1.19 fold enrichment (6-mer frequency, TF over GST control).
